The whole screen tested about 5,500 compounds, of which about 2,000 (36%) were called active. Roughly 18% stayed inconclusive and do not appear here. Cut-off read from the data, not from the text of the source: active = normalized growth mostly below about 0.91 (no sharp cut-off); inconclusive = no clear call, values can overlap the other calls; inactive = mostly above about 0.92. This is one part of the list.
Test: chemical genetic growth profiling, strain panel (AID 1159580);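 note: tested at 20 µM; growth read once vehicle control cultures reached saturation at 30 °C; 1 = growth at the plate median or of vehicle wells; lower values mean less growth of the strain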
Conditions: growth OD

Measured: normalized growth

CC(=O)O[C@H]1C[C@@H](OC(C)=O)C(C)(C)C2CC(=O)[C@]3(C)C(CC[C@@]4(C)[C@H](C(=O)O)OC(=O)C5OC543)[C@]21C (stereo partly specified)
inactive: S. cerevisiae deletion strains, locus YJR066W, strain TOR1, stronger effect = lower value 0.96 | S. cerevisiae deletion strains, locus YKL009W, strain mrt4, stronger effect = lower value 0.996 | S. cerevisiae deletion strains, locus YKL068W, stronger effect = lower value 0.988 | S. cerevisiae deletion strains, locus YKL085W, strain MDH1 (second series), stronger effect = lower value 1 | S. cerevisiae deletion strains, locus YKL085W, strain MDH1, stronger effect = lower value 1 | S. cerevisiae deletion strains, locus YKL160W, strain elf1, stronger effect = lower value 0.99 | S. cerevisiae deletion strains, locus YKL190W, strain CNB1, stronger effect = lower value 0.987 | S. cerevisiae deletion strains, locus YKR001C, strain vps1, stronger effect = lower value 1.01 | S. cerevisiae deletion strains, locus YKR026C, strain gcn3, stronger effect = lower value 1 | S. cerevisiae deletion strains, locus YKR091W, strain srl3, stronger effect = lower value 0.978 | S. cerevisiae deletion strains, locus YLL001W, strain dnm1, stronger effect = lower value 1 | S. cerevisiae deletion strains, locus YLL026W, stronger effect = lower value 0.981 | S. cerevisiae deletion strains, locus YLL041C, strain sdh2, stronger effect = lower value 0.989 | S. cerevisiae deletion strains, locus YLR027C, strain aat2, stronger effect = lower value 1 | S. cerevisiae deletion strains, locus YLR039C, strain RIC1, stronger effect = lower value 1.06 | S. cerevisiae deletion strains, locus YLR058C, strain SHM2, stronger effect = lower value 0.985 | S. cerevisiae deletion strains, locus YLR102C, strain apc9, stronger effect = lower value 1 | S. cerevisiae deletion strains, locus YLR113W, strain HOG1, stronger effect = lower value 0.968 | S. cerevisiae deletion strains, locus YLR221C, strain rsa3, stronger effect = lower value 1.01 | S. cerevisiae deletion strains, locus YLR258W, strain gsy2, stronger effect = lower value 0.995 | S. cerevisiae deletion strains, locus YLR262C, strain YPT6 (second series), stronger effect = lower value 0.978 | S. cerevisiae deletion strains, locus YLR262C, strain YPT6, stronger effect = lower value 1.05 | S. cerevisiae deletion strains, locus YLR268W, strain sec22, stronger effect = lower value 0.954 | S. cerevisiae deletion strains, locus YLR320W, strain mms22, stronger effect = lower value 1.02 | S. cerevisiae deletion strains, locus YLR342W, strain FKS1 (second series), stronger effect = lower value 0.972 | S. cerevisiae deletion strains, locus YLR342W, strain FKS1, stronger effect = lower value 1.01 | S. cerevisiae deletion strains, locus YLR357W, strain rsc2, stronger effect = lower value 1 | S. cerevisiae deletion strains, locus YLR370C, strain arc18, stronger effect = lower value 0.981 | S. cerevisiae deletion strains, locus YLR371W, strain rom2, stronger effect = lower value 0.985 | S. cerevisiae deletion strains, locus YLR384C, strain iki3, stronger effect = lower value 0.998 | S. cerevisiae deletion strains, locus YLR418C, strain cdc73, stronger effect = lower value 1.07 | S. cerevisiae deletion strains, locus YML016C, strain PPZ1, stronger effect = lower value 0.976 | S. cerevisiae deletion strains, locus YML032C, strain rad52, stronger effect = lower value 0.981 | S. cerevisiae deletion strains, locus YML120C, strain ndi1, stronger effect = lower value 0.993 | S. cerevisiae deletion strains, locus YML124C, strain tub3, stronger effect = lower value 0.989 | S. cerevisiae deletion strains, locus YMR058W, strain fet3, stronger effect = lower value 0.982 | S. cerevisiae deletion strains, locus YMR078C, strain ctf18, stronger effect = lower value 0.975 | S. cerevisiae deletion strains, locus YMR125W, strain sto1, stronger effect = lower value 0.98 | S. cerevisiae deletion strains, locus YMR129W, stronger effect = lower value 0.976 | S. cerevisiae deletion strains, locus YMR205C, strain PFK2, stronger effect = lower value 1.01 | S. cerevisiae deletion strains, locus YMR223W, strain ubp8, stronger effect = lower value 0.993 | S. cerevisiae deletion strains, locus YMR231W, strain pep5, stronger effect = lower value 0.991 | S. cerevisiae deletion strains, locus YMR307W, strain GAS1, stronger effect = lower value 0.984 | S. cerevisiae deletion strains, locus YNL067W, strain RPL9B, stronger effect = lower value 1.04 | S. cerevisiae deletion strains, locus YNL071W, strain lat1, stronger effect = lower value 1.01 | S. cerevisiae deletion strains, locus YNL128W, strain TEP1, stronger effect = lower value 0.951 | S. cerevisiae deletion strains, locus YNL153C, strain GIM3, stronger effect = lower value 1.02 | S. cerevisiae deletion strains, locus YNL183C, strain NPR1, stronger effect = lower value 0.972 | S. cerevisiae deletion strains, locus YNL209W, strain ssb2, stronger effect = lower value 0.982 | S. cerevisiae deletion strains, locus YNL233W, strain BNI4, stronger effect = lower value 1.03 | S. cerevisiae deletion strains, locus YNL248C, strain rpa49, stronger effect = lower value 0.964 | S. cerevisiae deletion strains, locus YNL250W, strain rad50, stronger effect = lower value 0.993 | S. cerevisiae deletion strains, locus YNL271C, strain bni1, stronger effect = lower value 0.996 | S. cerevisiae deletion strains, locus YNL298W, strain CLA4, stronger effect = lower value 0.99 | S. cerevisiae deletion strains, locus YNL307C, strain MCK1, stronger effect = lower value 0.999 | S. cerevisiae deletion strains, locus YNL322C, strain KRE1 (second series), stronger effect = lower value 1.01 | S. cerevisiae deletion strains, locus YNR049C, strain mso1, stronger effect = lower value 0.972 | S. cerevisiae deletion strains, locus YNR052C, strain pop2, stronger effect = lower value 1.03 | S. cerevisiae deletion strains, locus YOL012C, strain htz1 0.975 | S. cerevisiae deletion strains, locus YOL147C, strain pex11, stronger effect = lower value 0.992 | S. cerevisiae deletion strains, locus YOR001W, strain rrp6, stronger effect = lower value 1.01 | S. cerevisiae deletion strains, locus YOR061W, strain CKA2, stronger effect = lower value 0.964 | S. cerevisiae deletion strains, locus YOR069W, strain VPS5, stronger effect = lower value 0.99 | S. cerevisiae deletion strains, locus YOR070C, strain gyp1, stronger effect = lower value 1 | S. cerevisiae deletion strains, locus YOR080W, strain dia2, stronger effect = lower value 0.983 | S. cerevisiae deletion strains, locus YOR083W, strain WHI5, stronger effect = lower value 1.01 | S. cerevisiae deletion strains, locus YOR106W, strain vam3, stronger effect = lower value 0.982 | S. cerevisiae deletion strains, locus YOR136W, strain idh2, stronger effect = lower value 0.985 | S. cerevisiae deletion strains, locus YOR144C, strain elg1, stronger effect = lower value 0.994 | S. cerevisiae deletion strains, locus YOR184W, strain ser1, stronger effect = lower value 0.968 | S. cerevisiae deletion strains, locus YOR231W, strain MKK1, stronger effect = lower value 1.02 | S. cerevisiae deletion strains, locus YOR265W, strain rbl2, stronger effect = lower value 1 | S. cerevisiae deletion strains, locus YOR270C, strain vph1, stronger effect = lower value 1.02 | S. cerevisiae deletion strains, locus YOR290C, strain snf2, stronger effect = lower value 0.969 | S. cerevisiae deletion strains, locus YOR316C, strain cot1, stronger effect = lower value 0.986 | S. cerevisiae deletion strains, locus YPL051W, strain arl3, stronger effect = lower value 0.99 | S. cerevisiae deletion strains, locus YPL078C, strain atp4, stronger effect = lower value 0.985 | S. cerevisiae deletion strains, locus YPL106C, strain sse1, stronger effect = lower value 1 | S. cerevisiae deletion strains, locus YPL240C, strain hsp82, stronger effect = lower value 0.993 | S. cerevisiae deletion strains, locus YPL256C, strain CLN2, stronger effect = lower value 1.01 | S. cerevisiae deletion strains, locus YPR119W, strain clb2, stronger effect = lower value 0.994 | S. cerevisiae deletion strains, locus YPR141C, strain kar3, stronger effect = lower value 0.986 | S. cerevisiae deletion strains, locus YPR163C, strain tif3, stronger effect = lower value 0.998 | S. cerevisiae deletion strains, locus YPR167C, strain met16, stronger effect = lower value 0.988 | S. cerevisiae deletion strains, strain wtn01, stronger effect = lower value 0.983 | S. cerevisiae strains, strain wild type, stronger effect = lower value 0.974

From PubChem BioAssay AID1159580 (chemical genetic matrix, 2015)
